Screening results: PubChem BioAssay, National Center for Advancing Translational Sciences (NCATS)
RORgamma inh: inhibitors of mouse ROR gamma transcriptional activity; Drosophila S2 Gal4-RORgamma UAS-luciferase reporter, 20 h; 5.4% of 310,000 active; Potency, µM (doses to about 53.6 µM), inactives show at the highest dose activity change, negative = inhibition, actives largely listed as inhibitors; P51450; note: potency is the fitted concentration of half-maximal effect; nearly all actives have a fitted effect of over 60% in size
Target sequence (P51450 whole entry, looked up, the tested form may be a part): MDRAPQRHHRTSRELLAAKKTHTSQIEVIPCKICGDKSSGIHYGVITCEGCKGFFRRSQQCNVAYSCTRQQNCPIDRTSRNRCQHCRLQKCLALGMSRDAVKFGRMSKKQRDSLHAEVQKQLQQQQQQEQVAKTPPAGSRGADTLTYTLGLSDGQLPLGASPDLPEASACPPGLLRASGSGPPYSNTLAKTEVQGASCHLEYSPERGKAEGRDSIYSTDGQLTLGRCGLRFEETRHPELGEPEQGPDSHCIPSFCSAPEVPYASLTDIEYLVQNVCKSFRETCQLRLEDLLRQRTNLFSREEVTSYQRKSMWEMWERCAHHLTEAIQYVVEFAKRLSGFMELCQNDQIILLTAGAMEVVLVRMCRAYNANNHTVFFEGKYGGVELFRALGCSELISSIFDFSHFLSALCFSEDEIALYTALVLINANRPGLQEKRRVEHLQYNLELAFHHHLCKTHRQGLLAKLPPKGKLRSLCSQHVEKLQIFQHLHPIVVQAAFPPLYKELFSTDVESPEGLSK
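Stably transfected Drosophila Schneider cells are the test system, with ROR gamma fused to Gal4 and luciferase under UAS control; luminescence is read after 20 hr of 700 uM copper sulfate induction at ambient temperature.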
ELG1 repair inh: blocks ELG1-dependent DNA repair in HEK293T cells | HEK293T ELG1-luciferase reporter, luminescence, 16 h; DNA damage induced by 5-fluorouridine | Potency, µM (titrated, usually from 46.1 µM), for the others: top-dose activity change, negative = inhibition, most hits filed as inhibitors | 2.3% of 330,000 active | AID 504467; note: potency is the fitted concentration of half-maximal effect; nearly all actives have a fitted effect of over 55% in size
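Cells (2,000 per well) received 5-fluorouridine plus test compound or DMSO and were incubated 16 hr at 37 °C, 5% CO2. Luciferase activity was read by luminescence 30 min after ONE-Glo addition; signal suppression marked inhibition of damage-induced ELG1 function.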
B2AR arrestin: recruits beta-arrestin to the human beta2-adrenergic receptor. P07550. beta-arrestin recruitment to beta2AR, cell-based reporter. Potency, µM (highest dose often 46.1 µM), for inactives: top-dose activation, hits mostly activators. 0.02% of 330,000 active;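 note: potency is the fitted concentration of half-maximal effect; 0% = DMSO controls and full agonism = EC100 isoproterenol or metaproterenol; nearly all actives have a fitted effect of over 65% in size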
VP16 counter: inhibits Gal4-VP16 luciferase reporter, ROR gamma counter-screen; Drosophila S2 Gal4-VP16 UAS-luciferase, luminescence, 20 h; Potency, µM (series often up to 53.6 µM), for the others: top-dose activity, negative = inhibition, usual class: inhibitors; 3.5% of 310,000 active;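 note: Gal4-VP16 expression switched on by copper sulfate through the metallothionein promoter; potency is the fitted concentration of half-maximal effect; nearly all actives have a fitted effect of over 50% in size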
TSHR antag: blocks TSH signaling through the human TSH receptor; P16473; TSHR-expressing cells, TSH-stimulated cAMP HTRF, 2 h; active compounds read low; activity change, negative = inhibition, % at 11.5 µM; 0.2% of 330,000 active;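 active = activity change below a set negative limit, meaning inhibition stronger than a set level, cut at about -70% in these data; inconclusive = activity change between two set negative limits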
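Cell-based HTRF cAMP assay; TSHR cells + compound, TSH EC80 (4nM final), 2 h, 37 deg C. Lysis with anti-cAMP cryptate and cAMP-d2, 30 min RT, read 665/620 nm.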
Active calls of the source: *; ? = inconclusive; . = no result shown; [ ] = remark or other dose. Most compounds without a hit are left out; they make up all but 7.5% or so of the library. Unless noted, calls come from the whole dose curve; as a rule, active = well fitted curve in the direction sought with a large enough effect; inconclusive = small, poorly fitted or top-dose-only effect, or another doubt; inactive = no such curve, though single readings can be large; an effect the other way counts as inactive or inconclusive. Unless noted, % is set by controls: 0 for no effect and ±100 for the full control effect.

SMILES	RORgamma inh	ELG1 repair inh	B2AR arrestin	VP16 counter	TSHR antag
O=C(N/N=C/c1ccc(N2CCOCC2)cc1)c1ccc(O)cc1	4.5µM*	?	0%	?	2
Cc1ccc(CS(=O)(=O)Cc2ccc(C(=O)NC3CCCCCC3)o2)cc1	?	18µM*	0%	-5%	4
OCCCn1c(-c2ccccc2)csc1=Nc1ccccc1	?	-25%	0%	-11%	-20
COc1cc(NC(=O)CN2C(=O)COc3ccc(S(=O)(=O)N4CCOCC4)cc32)cc(OC)c1	9%	5%	-1%	2%	-5
O=C(NC(=S)Nc1ccccc1N1CCOCC1)c1ccc([N+](=O)[O-])cc1	8.9µM*	?	-3%	?	0
O=C(N/N=C\c1cccc(OC(=O)c2ccco2)c1)c1ccc2c(c1)OCO2	14µM*	?	-1%	6.3µM*	-14
O=C(Nc1ccccc1)C(=O)Nc1ccccn1	2.2µM*	?	0%	5µM*	28
C/C(=C\C(=O)c1ccc(Cl)s1)N(C)C	7.1µM*	12%	-1%	?	22
C=CCn1c(COc2ccc(CC)cc2)nnc1SC/C(O)=C(\C#N)c1nc2ccccc2[nH]1	11µM*	?	0%	?	-10
CC(=O)N1c2ccc(S(=O)(=O)N(C)CC(=O)Nc3cccc(C)c3)cc2CC1C (stereo unspecified)	?	0%	4%	?	3
Cc1ccc(N2C(=O)C3C4C=CC(CNC(=S)Nc5cccc(Cl)c5)(O4)C3C2=O)cc1 (stereo unspecified)	?	-27%	1%	13µM*	-2
COc1c2c(cc3c1C(CC(=O)c1c(O)c(OC)c4occc4c1OC)[N+](C)(C)CC3)OCO2 (stereo unspecified)	4%	.	.	-15%	.
S=C(NCc1ccco1)Nc1ccc(Br)cc1Cl	13µM*	10%	0%	-25%	-1
CCNc1nc(NCC)nc(N/N=C/c2ccccc2)n1	14µM*	-5%	-1%	-10%	-7
Cc1[nH]nc2cn[nH]c12	-16%[10 µM]	13µM*	0%	-3%	7
COc1ccc(OC)c(S(=O)(=O)CC(O)CS(=O)(=O)c2ccccc2)c1 (stereo unspecified)	-3%	12%	0%	-7%	1
CCCNC1=C(N(C(C)=O)c2cccc(F)c2)C(=O)c2ccccc2C1=O	?	4.6µM*	0%	?	18
CCn1c(-c2ccc(S(=O)(=O)N3CCOCC3)cc2)csc1=Nc1ccc(C)c(Cl)c1	.	.	0%	.	21
COc1ccc(CNc2ccccc2SC)cc1OC	-45%	?	0%	1%	-7
O=C(Nc1ccc2ccccc2c1)c1onc2c1CCCC2	14µM*	?	1%	?	-14
COc1ccc(-n2nnc3c(SCC(=O)Nc4ccc5c(c4)OCCO5)ncnc32)cc1	7.9µM*	2%	-1%	?	6
C=C(C)CNC(=S)Nc1sc2c(c1C(=O)OCC)CC(C)(C)OC2	1.4µM*	-9%	-1%	1.4µM*	-4
CCOC(=O)c1c(C)n(C)c2ccc(OCC(O)Cn3nc(C)c(Br)c3C)cc12 (stereo unspecified)	4%	21µM*	7%	-6%	-8
CCOc1ccc(CCNC(=O)c2cc3c(C)nccc3[nH]c2=O)cc1OCC	24%	21µM*	0%	-8%	-18
CCCC1CCC(C(=O)n2nc(N)c3cc4ccc(OC)cc4nc32)CC1 (stereo unspecified)	-9%	5.8µM*	0%	-2%	-2
SMILES	RORgamma inh	ELG1 repair inh	B2AR arrestin	VP16 counter	TSHR antag
CC(SCc1ccccc1)C(=O)Nc1ccccc1 (stereo unspecified)	3%	1%	0%	-1%	-14
Brc1ccc(-c2c[n+]3c(n2-c2ccccc2)SCC3)cc1	18%	?	0%	-9%	-7
O=C(COC(=O)Cc1cccs1)Nc1ccc(OC(F)(F)F)cc1	.	-3%	0%	.	4
CCOC(=O)c1cnc(-n2nc(C)cc2C)nc1NNc1cc(-c2ccccc2)nc(C)n1	0.089µM*	?	0%	0.1µM*	-3
Cc1cc(NC(=O)c2ccno2)no1	3%	2%	0%	-2%	-17
COc1ccc(C(=O)CSc2nc3ccccc3n2CC(=O)c2ccccc2)cc1	-10%	-14%	0%	-4%	6
FC(F)(F)c1n[nH]c(=S)n1/N=C/c1ccco1	-14%	0%	0%	12%	-1
O=C(O)c1ccc(NC(=S)NC2CCCCC2)cc1	-7%	26%	0%	-10%	15
CN(c1ccccc1)S(=O)(=O)c1cccc(NC(=O)c2ccc3ncsc3c2)c1	29%	15µM*	0%	-19%	-21
COc1ccc(OCC2CC3C(CCC(C)C3c3ccc(Br)cc3)C(=O)O2)cc1 (stereo unspecified)	-20%[10 µM]	.	.	-5%[10 µM]	.
CC(C)C[C@H](NC(=O)c1nc[nH]c1C(=O)NC1CCN(C(=O)OC(C)(C)C)CC1)C(=O)OC(C)(C)C	3.2µM*	-12%	3%	7.1µM*	9
CCc1c(C)nc2cc(-c3cc(OC)cc(OC)c3)nn2c1N1CCCC1	7.1µM*	?	0%	13µM*	-17
Cc1cc(Nc2nc3ccccc3nc2Cl)n(-c2ccc([N+](=O)[O-])cc2)n1	5%	21µM*	0%	-5%	-10
C=CCNC(=S)NNC(=O)CSc1nc2ccccc2s1	7.1µM*	12%	0%	?	-8
CN(CC[C@@H](Oc1ccc(C(F)(F)F)cc1)c1ccccc1)CC(=O)O	-2%	.	.	0%	16
CC(C)CC(NC(=O)C(NC(=O)C(Cc1ccc(OCc2ccccc2)cc1)NC(=O)OC(C)(C)C)C(C)C)C(N)=O (stereo unspecified)	?	14%	-1%	13µM*	-13
O=c1c(-c2ccccc2)nc2cnc(Nc3ccccc3)nc2n1Cc1cccs1	-3%	.	.	-4%	.
O=C(CN1CCN(Cc2ccccc2Cl)CC1)N/N=C/C=C\c1ccccc1[N+](=O)[O-]	-45%	?	0%	0.16µM*	7
O=c1c2cc(F)ccc2[nH]c(=S)n1CCCN1CCOCC1	11µM*	8%	-1%	?	2
COS(C)(=O)=O	-6%	.	.	10%	.
CC(=O)Nc1scc(C)c1-c1nc2ccccc2s1	1.1µM*	-1%	0%	8.9µM*	-12
